Mtb UGM inh = inhibitors of M. tuberculosis UDP-galactopyranose mutase | inhibition, % at 10 µM | 0.06% of 320,000 active | purified UGM, fluorescence polarization probe displacement; in the data active = inhibition above about 10%, passing the limit was not always enough
Mtb FBA inh = Mtb fructose-bisphosphate aldolase inhibition; P9WQA3; 2.3% of 360,000 active; AID 588726; purified M. tuberculosis FBA, fluorescence read-out; inhibition, % at 1 µM;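 note: 0% = vehicle and 100% = reference inhibitor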
Target sequence (P9WQA3 whole entry, looked up): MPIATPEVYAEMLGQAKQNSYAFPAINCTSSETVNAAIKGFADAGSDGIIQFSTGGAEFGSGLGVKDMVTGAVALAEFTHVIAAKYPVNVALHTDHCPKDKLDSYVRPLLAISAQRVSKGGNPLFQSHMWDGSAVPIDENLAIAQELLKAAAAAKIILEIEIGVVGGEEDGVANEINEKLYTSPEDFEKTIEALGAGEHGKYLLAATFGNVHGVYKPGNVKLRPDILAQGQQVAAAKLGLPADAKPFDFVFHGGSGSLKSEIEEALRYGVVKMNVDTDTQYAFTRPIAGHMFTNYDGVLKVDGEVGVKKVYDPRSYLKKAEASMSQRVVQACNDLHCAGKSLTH
GDH-TPI counter-1 = counter-screen for M. tuberculosis FBA inhibitors: GDH-TPI coupled enzymes | GDH-TPI coupled enzyme counterscreen, NADH absorbance | inhibition, % at 4.8 µM | 1.2% of 360,000 active | AID 588335; in the data active = inhibition above about 30%;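 note: 0% = DMSO wells and 100% = wells lacking the enzyme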
Rv3671c protease = Rv3671c (M. tuberculosis) protease inhibition. AID 2606. 0.048% of 320,000 active. P9WHR9. inhibition, % at 5.96 µM; in the data active = inhibition above about 38%;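 note: extracellular domain of Rv3671c used as enzyme; 0% = enzyme with DMSO and 100% = no enzyme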
Mtb betalactam = beta-lactam sensitization of Mtb H37Rv. M. tuberculosis H37Rv growth with meropenem, percent inhibition. inhibition, % at 25 µM. 0.27% of 330,000 active; call rule not given here;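 note: growth measured after seven days incubation then overnight dye step; 0% = bacteria only wells and 100% = bacteria with antibiotic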
SSB-PriA inh = K. pneumoniae PriA-SSBct interaction inhibition. AlphaScreen SSBct-PriA binding, biotinylated peptide. inhibition, % at 33 µM. 0.6% of 430,000 active. AID 1272365; in the data active = inhibition mostly above about 37%, no sharp cut-off; inactive = mostly below about 20%;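 note: plate controls were negative control peptide for no effect and reference peptide for full effect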
Mtb FBA inh conf = confirmation of M. tuberculosis fructose-bisphosphate aldolase inhibitors; inhibition, % at 1 µM; shares compounds with Mtb FBA inh; purified M. tuberculosis FBA, fluorescence read-out; 78% of 5,600 active;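 note: 0% = vehicle wells and 100% = reference inhibitor wells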
GDH-TPI counter-2 = GDH-TPI inhibition counter-screen for FBA inhibitors; shares compounds with Mtb FBA inh; GDH-TPI coupled enzyme counterscreen, fluorescence; inhibition, % at 1 µM; 81% of 5,600 active; in the data active = inhibition above about 10%
Starred values were filed as active, the others as inactive; x = not tested or not shown; + = active, no number. A selection: hits, their analogues and other compounds. The true share with any hit is near 3.2%. Cut-off read from the data, not from the text of the source, unless noted: active = inhibition above about 27%; inactive = the rest.

SMILES	Mtb UGM inh	Mtb FBA inh	GDH-TPI counter-1	Rv3671c protease	Mtb betalactam	SSB-PriA inh	Mtb FBA inh conf	GDH-TPI counter-2
CCc1nc(SCC(=O)c2cc(C)n(CCOC)c2C)c2c3c(sc2n1)CCC3	x	x	x	x	x	-15.0	x	x
CCC(=O)c1ccccc1OCCCn1cncn1	1.8	27.0*	7.3	-7.2	-6.3	-3.8	112.2*	83.6*
COc1cc(C=NN(C)c2ccccc2)ccc1O	x	x	x	x	x	30.7	x	x
COc1ccc2oc(C(=O)OCC(=O)Nc3ccc(NC(C)=O)cc3)c(C)c2c1	2.1	27.4*	8.0	-75.4	-1.9	-8.4	93.9*	79.7*
CCN(CC)CCN(Cc1cc2cc3c(cc2[nH]c1=O)OCO3)C(=S)NC	0.0	101.5*	23.4	-2.9	1.3	-8.0	64.2*	54.9*
Cc1cc(-c2nnc(NC(=O)C3CCCN3S(C)(=O)=O)o2)nn1C (stereo not drawn)	x	x	x	x	x	-2.0	x	x
Nc1c(C(=O)Nc2ccccc2F)sc2nc(-c3ccco3)ccc12	1.6	39.6*	32.1*	-9.9	28.0	6.0	50.2*	42.7*
CCOc1ccc(C=NNc2nc(=O)[nH]nc2C)cc1OC	x	x	x	x	x	6.2	x	x
Cc1ccc2nc(-c3ccc(N4C(=N)SC5CS(=O)(=O)CC54)cc3)sc2c1 (stereo not drawn)	-1.3	47.8*	20.1	-4.4	4.5	4.1	80.3*	66.1*
Cc1ccc2nc(N/N=C/c3ccccc3F)nc(-c3ccccc3)c2c1	x	51.6*	15.2	-33.5	32.1	x	5.0	-1.8
CC1(C)Cc2nc(N)c(C(=O)NCCO)cc2CO1	-1.2	98.1*	10.5	0.7	-6.0	-6.1	+	+
CC(C)NC(=O)C(=O)NN=Cc1ccco1	x	x	x	x	x	0.9	x	x
CC(=O)Nc1cc2nc(C)n(Cc3ccc([N+](=O)[O-])cc3)c2nc1C	0.8	-2.5	7.1	2.7	-4.5	-5.4	x	x
O=c1c2ccccc2nc2c3ccccc3c(NCCCO)nn12	x	x	x	x	x	-7.0	x	x
Cc1ccc(CNC(=S)Nc2ccc3c(c2)c(=O)n(C)n3Cc2cccc(C(F)(F)F)c2)cc1	x	36.2*	12.9	x	x	x	140.7*	100.7*
COc1ccc(-c2cc(=O)c3cc(OC)c(OC)cc3[nH]2)cc1	-3.2	57.5*	19.0	-6.3	-10.3	-0.5	65.6*	59.2*
CCOC(=O)c1nc(Nc2ccccc2)c2ccccc2n1	3.6	-1.3	22.2	-0.4	-13.4	-2.5	x	x
COCCCNC(=O)/C(C#N)=C/c1c(N2CCN(c3cccc(Cl)c3)CC2)nc2c(C)cccn2c1=O	1.3	54.4*	5.3	-7.4	88.3	0.2	146.5*	120.3*
Cc1csc2ncc(C(=O)NC(C)c3ccccc3)c(=O)n12 (stereo not drawn)	2.9	62.6*	21.9	-3.2	-7.6	0.9	198.6*	159.4*
Cc1ccc(NS(=O)(=O)Cc2ccccc2)nc1	0.1	60.2*	4.2	9.2	3.3	-30.6	170.6*	141.7*
CC(=O)OCCNc1cc(N2CCN(C)CC2)c2noc3c2c1C(=O)c1ccccc1-3	x	5.0	9.1	x	x	70.0	x	x
CC(=O)N(CCc1ccccc1C)Cc1cc2cc3c(cc2[nH]c1=O)OCO3	-3.7	38.9*	11.0	-0.4	6.2	-12.6	187.1*	170.0*
CCCCn1c(=O)[nH]c(=O)c2c1nc(-c1ccccn1)n2CC	1.4	52.6*	4.5	-1.8	-7.0	3.7	32.6*	32.9*
O=C(CCCn1nc(-c2ccccc2)ccc1=O)Nc1ccccc1-c1ccccc1	x	x	x	x	x	-26.0	x	x
COc1ccc2c(C)cc(=S)[nH]c2c1	x	5.4	6.1	x	x	-1.8	x	x
SMILES	Mtb UGM inh	Mtb FBA inh	GDH-TPI counter-1	Rv3671c protease	Mtb betalactam	SSB-PriA inh	Mtb FBA inh conf	GDH-TPI counter-2
O=C(Nc1ccc(Cl)cn1)c1cc2c(s1)-c1ccccc1OC2	1.6	47.3*	11.1	-14.8	10.5	-45.7	25.6	20.1*
CC(=O)NN1C(=O)c2ccccc2NC1c1ccccc1F (stereo not drawn)	-2.0	33.9*	-3.3	9.5	-6.3	-19.7	81.4*	50.9*
CC(=O)NN1C(=O)c2ccccc2NC1c1ccoc1 (stereo not drawn)	-3.9	35.0*	-2.9	10.8	-2.5	-3.4	38.1*	18.5*
CCOC(=O)C1CCN(S(=O)(=O)c2ccc3[nH]c(=O)c(=O)[nH]c3c2)CC1	1.7	13.0	5.0	5.2	-8.0	1.6	x	x
CC1(C)C(=O)NCCN1C(=O)C1CCCN(S(=O)(=O)c2cccs2)C1 (stereo not drawn)	x	x	x	x	x	7.0	x	x
Cc1c(OC(C)C(=O)N[C@H](C(=O)O)c2ccccc2)ccc2c3c(c(=O)oc12)CCCC3 (stereo partly drawn)	5.0	81.0*	28.4	-5.1	2.5	-2.7	80.7*	59.1*
CC(Oc1ccc2c3c(c(=O)oc2c1)CCCC3)C(=O)NC1CC(C)(C)NC(C)(C)C1 (stereo not drawn)	-3.4	64.1*	-4.5	0.5	-10.4	-12.7	+	182.1*
C=CCn1c(=NC(=O)c2ccc(S(=O)(=O)N3CCc4ccccc4C3)cc2)sc2cc(S(N)(=O)=O)ccc21	-1.1	26.0	25.6	-46.1	9.0	-10.8	x	x
Cc1ccnc(NS(=O)(=O)Cc2ccccc2)c1	1.0	44.5*	-3.7	-3.3	-8.0	-2.8	103.4*	67.7*
CCOC(=O)c1[nH]c2cc3c(cc2c1NC(=O)CN1CCCCC1C)OCO3 (stereo not drawn)	1.7	x	x	6.9	-5.5	x	x	x
O=C(COc1ccccc1F)N1CCC(CSC2=NCCS2)CC1	x	x	x	x	x	-2.0	x	x
Fc1ccc(Cn2ccc3ccccc32)cc1	x	x	x	x	x	-44.0	x	x
C(=C\c1ccc2nncn2c1)/c1ccccc1	x	50.3*	12.8	x	x	x	11.3	-2.8
CO[C@@H](CNC(=O)C1(c2ccc(F)cc2)CC1)c1ccsc1	x	x	x	x	x	-18.0	x	x
CC(Cc1ccccc1)=NNC(=O)c1ccc(F)cc1	x	x	x	x	x	1.7	x	x
COc1ccc(S(=O)(=O)N2CCN(CCNC(=O)c3cccc(OC)c3OC)CC2)cc1	x	x	x	x	x	-14.0	x	x
Cc1ccc2nc(-c3sc4nc(C)cc(C)c4c3N)[nH]c2c1	-0.3	30.3*	9.1	11.8	-4.0	-1.8	112.2*	81.9*
COc1ccc2c(OC)c3ccoc3nc2c1OC	-2.6	96.1*	1.4	1.4	-9.6	-3.7	192.2*	166.2*
Cc1cc(C)c2c(n1)nn1c(C)c(CCC(=O)NCc3ccco3)c(C)nc21	-0.9	30.2*	1.9	2.6	0.7	2.5	71.2*	47.6*
CCOC(=O)NN=Cc1ccc([N+](=O)[O-])o1	x	x	x	x	x	-0.3	x	x
CCCCn1c(C)nc2c(=O)n(C)c(=O)[nH]c21	3.4	1.6	7.3	3.0	3.0	-8.3	x	x
CCOC(=O)c1cc2c(s1)-c1c(C)cccc1OC2	-0.2	82.2*	16.8	-15.0	5.6	-46.1	13.8	17.3*
COc1ccc2cc(C(=O)Nc3cccc(N4CCCCC4=O)c3)[nH]c2c1	x	x	x	x	x	0.0	x	x
Cc1cc(C)n2cc(COc3ccccc3)nc2n1	-0.8	70.6*	7.0	-6.6	3.2	-0.8	83.0*	60.9*
